Assay results taken from PubChem BioAssay (NCI).
About 79,000 compounds went through this panel and 15% of them were active in at least one assay; those are over-represented in the sample as a whole. Values without a mark were called inactive. Calls of active or inactive are those of the source. No stated cut-off is given here; in the data, active means growth inhibition above about 70%; inactive means the rest.

Experiment: NCI Yeast Anticancer Drug Screen. Data for the mlh1 rad18 strain (AID 175)
Conditions: S. cerevisiae mlh1 rad18 strain growth inhibition, hits give high values
Description: Growth inhibition of yeast strains with defined genetic alterations is measured as a screen for potential anti-cancer activity. Selected strains with alterations in DNA damage repair or cell cycle control were exposed to compounds and growth inhibition was measured relative to vehicle treated controls. The strain used in this assay is mlh1 rad18

[1] = at 5.0 µM (retest, dose inferred, filed as 0.5)
[2] = at 50.0 µM (retest, dose inferred, filed as 5.0)

Compound | growth inhibition [1] | growth inhibition [2] | growth inhibition (at 50.0 µM)
CCC[CH2][Sn]1([CH2]CCC)[O]CC(CN2CCCC2)[O]1 (configuration not stated) | 48% | 97% (active) | 82.2% (active)
Cc1cc(N(C)C)c2ccccc2[n+]1CCCCCCCCCC[n+]1c(C)cc(N(C)C)c2ccccc21 | 97% (active) | 99% (active) | 91.8% (active)
[C-]#[O+].[C-]#[O+].[Ir].[O-]c1ccc2ccccc2c1N=Nc1ccccc1 | -18% | -18% | 69.5%
CC1C(=O)OCC1(C)O (configuration not stated) | 4% | 3% | -21.6%
O=C(Nc1ccccc1)OC(C[N+](=O)[O-])C(Cl)(Cl)Cl (configuration not stated) | 11% | 99% (active) | 99.2% (active)
O=C(Nc1ccccc1)c1cc([N+](=O)[O-])ccc1O | 12% | 96% (active) | 97.5% (active)
C[n+]1[se]nc2cc(C(=O)c3ccccc3)ccc21 (tested in a mixture with another compound) | 99% (active) | 99% (active) | 99.3% (active)
N=P(c1ccccc1)(c1ccccc1)c1ccccc1 (tested in a mixture with another compound) | 6% | 27% | 59.9%
Cn1cc(NC(=O)c2cc(NC(=O)CN=C(N)N)cn2C)cc1C(=O)NCCC(=N)N | -18% | 94% (active) | 85.5% (active)
CC(=O)[O][Hg][c]1cc2c(cc1O)Cc1cc([N+](=O)[O-])ccc1-2 | 99% (active) | 99% (active) | 96.5% (active)
CCOP(=O)(OCC)Oc1cc(C)c(SC#N)c(C)c1 | 10% | 76% (active) | 34%
C[C@@]12CCC(=O)C=C1CC[C@H]1C2=CC[C@]2(C)C1CC[C@@]2(C)O (some centres not stated) | 25% | 58% | 50.5%
O=[N+]([O-])c1ccc(-n2nc3ccc4c(no[n+]4[O-])c3[n+]2[O-])c([N+](=O)[O-])c1 | 28% | 97% (active) | -13.2%
COC1(OC)C(Cl)=C(Cl)C(Cl)=C1Cl | 4% | 76% (active) | 78.8% (active)
